Assay outcomes as filed in PubChem BioAssay.
Shown are actives, neighbours in structure and some others; about 19% of the full set was active somewhere.
DT40 TDP1 no CPT – qHTS for Inhibitors of human tyrosyl-DNA phosphodiesterase 1 (TDP1): qHTS in cells in absence of CPT. DT40 Tdp1-/- hTDP1 cells, no CPT, ATP luminescence, 48 h. Potency, µM (highest dose often 46.2 µM), for inactives: top-dose activity change, negative = growth inhibition, actives largely listed as inhibitors. 420,000 tested, 15% active. AID 686978, 2013; further: potency means the concentration at half of the fitted maximal effect; nearly all actives have a fitted effect of over 55% in size
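Seeded 400 DT40-hTDP1 cells/well (vehicle DMSO, no 20 nM CPT); pinned compounds; ≥48 hr at 37 °C; CellTiter-Glo luminescence as viability measure.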
TDP1 cell CPT – growth inhibition of DT40 Tdp1-/-;hTDP1 cells with camptothecin (screen for TDP1 inhibitors). 420,000 tested, 12% active. chicken DT40 Tdp1-/-;hTDP1 cells + 20 nM CPT, ATP luminescence, 48 h. AID 686979. Potency, µM (top dose mostly 46.2 µM), for inactives: top-dose activity change, negative = growth inhibition, actives largely listed as inhibitors; further: potency means the concentration at half of the fitted maximal effect; nearly all actives have a fitted effect of over 55% in size
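Chicken DT40 Tdp1-/- cells stably complemented with human TDP1 were seeded at 400 cells/well in medium containing 20 nM camptothecin, exposed to pin-transferred compounds, and grown at 37 °C for at least 48 hr. Viability was read as ATP luminescence.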
IL1B secr inh – inflammasome signaling inhibition, IL-1 beta readout | 360,000 tested, 4.7% active | activity change, % at 57.5 µM | THP-1 LPS/ATP IL-1B secretion, AlphaLISA, 16 h; hits give low values; in the data active means activity change below about -50%; inconclusive means mostly about -30% to -49%
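THP-1 cells pretreated 1 hr with compounds (up to 57.5 uM final), then stimulated with LPS (250 ng/mL final) plus ATP (1.25 mM final); secreted IL-1B measured by AlphaLISA after 16 hr, decreased signal indicating inhibition.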
ELG1 DNA repair – inhibitors of ELG1-dependent DNA repair in HEK293T cells. HEK293T ELG1-luciferase reporter, luminescence, 16 h; DNA damage induced by 5-fluorouridine. Potency, µM (doses to about 46.1 µM), without a hit: at the top dose activity change, negative = inhibition, actives largely listed as inhibitors. 330,000 tested, 2.3% active; further: potency means the concentration at half of the fitted maximal effect; nearly all actives have a fitted effect of over 55% in size
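Quantitative HTS, concentration-response format. 2,000 cells/well co-treated with 5-fluorouridine and compound, 16 hr in 5% CO2 at 37 °C; ONE-Glo luminescence read after 30 min.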
HT1080NT lethal – kills 2HG-producing HT-1080-NT fibrosarcoma cells. HT-1080-NT fibrosarcoma viability, CellTiter-Glo ATP luminescence, 48 h. Potency, µM (highest dose often 46.1 µM), inactives show at the top dose activity, negative = less viability, usual class: cytotoxic. 360,000 tested, 1.6% active. AID 686970;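 further: NT is the 2HG producing partner of a matched IDH1 knockdown line; potency means the concentration at half of the fitted maximal effect; 0% = DMSO-treated cells and -100% = media-only wells without cells; nearly all actives have a fitted effect of over 55% in size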
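Read-out is CellTiter-Glo luminescence after 10 minutes at room temperature, following 48 hours' compound treatment of HT-1080-NT cells (750 cells/well, RPMI, 5% FBS, 37 degrees C).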
HT1080 IDH1KD tx – kills HT-1080 cells with IDH1 knockdown | HT-1080 IDH1 knockdown viability, ATP luminescence, 48 h | Potency, µM (titrated, usually from 46.1 µM), for inactives: at the highest dose activity, negative = toxicity, actives largely listed as cytotoxic | 360,000 tested, 2% active;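 further: potency means the concentration at half of the fitted maximal effect; 0% = DMSO wells and -100% = cell-free medium wells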
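HT-1080-IDH1KD cells (IDH1 knocked down), 750/well in RPMI with 5% FBS, treated with compound 48 h at 37 degrees C. Viability by CellTiter-Glo luminescence, normalised to DMSO and no-cell wells; concentration-response curves classed.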
Active calls of the source: *; ? = inconclusive; / = not tested or not shown; [ ] = remark or other dose. Unless noted, the call rests on the fitted dose curve; in most records, active means well fitted curve in the direction sought with a large enough effect; inconclusive means small, poorly fitted or top-dose-only effect, or another doubt; inactive means no such curve, though single readings can be large; an effect the other way counts as inactive or inconclusive. Unless noted, on the % scale 0 is the no-effect control and ±100 the full control effect.

SMILES	DT40 TDP1 no CPT	TDP1 cell CPT	IL1B secr inh	ELG1 DNA repair	HT1080NT lethal	HT1080 IDH1KD tx
Cc1ccc(CN2CCSc3ccc(C(=O)N4CCN(c5ccc(Cl)cc5)CC4)cc32)cc1	21µM*	15µM*	/	/	/	/
CCC(C)(C)n1nnnc1C(c1ccccc1)N1CCc2ccccc2C1 (stereo unspecified)	23µM*	?	16	-4%	0%	0%
O=C1O[C@H]2[C@H](O)[C@@H]1OC(O)[C@H]2O (stereo partly specified)	2%	-5%	/	/	/	/
COc1ccccc1Cc1c(-c2ccc(OC)c(OC)c2)nc2c(Cl)cc(C(F)(F)F)cn12	-27%	-27%	-20	/	15%	2%
CCOC(=O)c1ccc(N2C(=O)Cc3cc(OCC)c(OCC)cc3C2c2ccccc2)cc1 (stereo unspecified)	13µM*	15µM*	/	/	/	/
COc1cc(OC)c(CN2CCOc3ccc(CN4CCC(O)CC4)cc3C2)c(OC)c1	23µM*	?	/	/	/	/
O=C(Nc1ccc2c(c1)CCC2)Nc1ccccc1Cl	-22%	?	-69*	?	26%	12%
Brc1cc2c(cc1/C=N/Nc1nc3ccccc3s1)OCO2	?	15µM*	7	?	4%	2%
Nn1c(SCC(=O)Nc2cc(S(=O)(=O)N3CCOCC3)ccc2Cl)nnc1-c1cccnc1	5%	1%	8	-6%	3%	4%
Cc1cccc(Oc2nc3ccccn3c(=O)c2/C=C(\C#N)c2nc3ccccc3s2)c1C	4.6µM*	21µM*	/	/	/	/
O=C(CN1C(=O)CCSc2ccc(S(=O)(=O)N3CCCC3)cc21)Nc1cccc(Cl)c1	?	23µM*	/	/	/	/
COc1ccc(CN2CCOc3ccc(CN4CCC(Oc5cccnc5)CC4)cc3C2)c(F)c1	21µM*	?	/	/	/	/
CC1CCCC(C)N1S(=O)(=O)c1ccc(NC(=O)CNC2CCCC2)cc1 (stereo unspecified)	?	?	-8	3%	-24%	?
CN(C)S(=O)(=O)c1cccc(NC(=O)c2cc(-c3cccs3)nn2-c2cccc(Cl)c2)c1	?	?	0	12µM*	-1%	-8%
O=C(Nc1ccc(Cl)cc1C(=O)c1ccccn1)c1ccccc1	?	-3%	7	/	4%	0%
Cc1cc(-c2nnc(CCC(=O)NC(C)(C)C34CC5CC(CC(C5)C3)C4)o2)no1	?	-15%	32	/	3%	-2%
CC[C@]12c3[nH]c4ccc(Cl)cc4c3CCN1C(=O)[C@@H](CC(=O)NCc1ccc(OC)c(OC)c1)C[C@@H]2C(=O)N1CCN(C(=O)c2ccco2)CC1	?	?	26	1%	7%	0%
CCOC(=O)c1c(S(=O)(=O)N2CCCC(C(=O)Nc3cccc(Cl)c3)C2)c(C)n(C)c1C (stereo unspecified)	?	9.2µM*	/	/	/	/
O=C(O)c1ccc2c(c1)C(=O)N(c1cccc3ccccc13)C2=O	?	-2%	13	-10%	?	12%
Cc1ccc(C2=NCCn3nc4cc([N+](=O)[O-])ccc4c32)cc1	?	?	9	?	-4%	-2%
Cc1ccc(C(=O)CCNc2ccc(F)c(Cl)c2)o1	16µM*	16µM*	-24	22%	13%	10%
COc1cc(N)c(Cl)cc1C(=O)OCC(=O)N1CCCCCC1	9%	1%	-1	?	-1%	-1%
Cc1cnc(SCCN2CCOCC2)nc1C1CCCN(C(=O)c2cccc3c(C)c(C)[nH]c23)C1 (stereo unspecified)	16µM*	0%[9.04 µM]	/	/	/	/
C/C(Cl)=C\Cn1c(Nc2ccccc2)nc2c1c(=O)n(C)c(=O)n2C	?	11µM*	-6	11µM*	0%	2%
O=c1[nH]nc(CNc2cccc(C(F)(F)F)c2)c2ccccc12	15µM*	26µM*	-14	?	0%	-9%
SMILES	DT40 TDP1 no CPT	TDP1 cell CPT	IL1B secr inh	ELG1 DNA repair	HT1080NT lethal	HT1080 IDH1KD tx
Cc1cc(=O)n(CC(=O)N2CCN(c3ccc(F)cc3)CC2)c2c1c(C)nn2C	21µM*	18µM*	/	/	/	/
COc1cc(O)c2c(c1)OC(c1ccc(O)cc1)CC2=O (stereo unspecified)	16µM*	?	-15	10%	30%	23%
COc1ccccc1Oc1ccc(NC(=O)c2ccccc2C)cc1	23µM*	?	-29	?	-10%	0%
COc1ccc(C(C)(NC(C)=O)c2nc(-c3cccc4cccnc34)cs2)cc1 (stereo unspecified)	23µM*	21µM*	-2	/	18%	2%
N#Cc1ccc(CN(Nc2ccccc2)c2ccccc2)cc1	21µM*	18µM*	49	/	?	-17%
O=[N+]([O-])c1cc(-c2n(-c3ccccn3)c3ccccc3[n+]2-c2ccccn2)ccc1Cl	23µM*	16µM*	-15	18µM*	-2%	-2%
COc1ccc(-c2c(=O)n(OCc3nc4ccccc4[nH]3)c3ccccc3[n+]2[O-])cc1	?	0%	-19	?	0%	-3%
O=C(c1cc(C(F)(F)F)cc(C(F)(F)F)c1)N1CCC2(CC1)CCN(c1ccccc1)CC2	-10%	6%	/	/	/	/
CCOc1ccc(NC(=O)CN(C)C(=O)c2ccncc2)cc1OCC	2%	-28%	24	-1%	19%	7%
Cc1cc(C)c(NC(=S)NC(=O)c2ccccc2)cc1C	8.2µM*	21µM*	3	/	1%	?
Cn1c(=O)[nH]c(=O)c2c1nc(CN1CCOCC1)n2CCCc1ccccc1	-6%	-10%	-27	-1%	10%	6%
COc1cccc(CNC(=O)CSc2nc3ccc(C)cc3[nH]2)c1	-16%	?	-11	11%	-7%	-9%
CCCCC/C=C\C/C=C\CCCCCCCC(=O)NC(C)c1ccccc1 (stereo unspecified)	3%	-15%	/	/	/	/
C#CCN(C[C@H]1[C@H](OC(=O)Nc2c(C)noc2C)[C@H](OC(=O)Nc2c(C)noc2C)C[C@@H](C(=O)OC)[C@H]1C(=O)OC)S(=O)(=O)c1ccc(C)cc1	15µM*	21µM*	-10	/	0%	2%
COc1ccc(C(=O)/C=C/Nc2ccc(NC(C)=O)cc2)cc1OC	?	16µM*	-10	18%	?	?
COc1cc(C(=O)COC(=O)c2cc([N+](=O)[O-])ccc2N2CCOCC2)ccc1OC(F)F	?	?	?	?	0%	-12%
Cc1ccc(/C=C/C(=O)N2CCN(Cc3ccccc3)CC2)o1	?	?	-26	?	1%	0%
CCSc1nnc(NC(=O)c2ccccn2)s1	3.2µM*	5µM*	21	?	?	?
Cc1c(C(=O)OCc2ccc(F)cc2)sc2nc3n(c(=O)c12)CCC3	?	-8%	30	20%	17%	10%
CCC(c1nnnn1C1CCCC1)N1CCN(C/C=C/c2ccccc2)CC1 (stereo unspecified)	?	?	7	/	13%	2%
OC[C@@H]1CN(Cc2ccc3c(c2)OCO3)C[C@H](n2cnc3c(NC4CCC4)ncnc32)O1	?	?	14	/	0%	0%
CCOC(=O)c1c(C)[nH]c(C(=O)N(C)CC(=O)Nc2ccc(OCC)c(OCC)c2)c1C	?	-17%	-7	/	11%	11%
CC(Cn1cncn1)C(=O)N1CCN(S(=O)(=O)c2ccc(Cl)cc2)CC1 (stereo unspecified)	-19%	8%	-6	1%	10%	2%
